Results as given in PubChem BioAssay (NCATS).
Inconclusive results are not listed. A call without a number means that no potency is given here. Activity calls are given as the source filed them. Unless noted, the call rests on the fitted dose curve; in most records, active means well fitted curve in the direction sought with a large enough effect; inconclusive means small, poorly fitted or top-dose-only effect, or another doubt; inactive means no such curve, though single readings can be large; an effect the other way counts as inactive or inconclusive.

Assays:
[1] = Cell Viability - Hek293 (AID 427;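 active means compounds whose dose-response curve shows a full or clear partial loss of cell viability, called from curve shape rather than a numeric limit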;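 further: potency means the concentration at half of the fitted maximal effect; cells exposed to compound for 40 hours at 37 °C before reading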); details: qHTS
How it was run: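 qHTS, human embryonic kidney (adenovirus-transformed) cells; 40 hr cpd, 37 °C; CellTiter-Glo ATP luminescence. Norm: DMSO = 0, 100 uM tamoxifen = 100% inhibition. Hill-fit AC50.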

[2] = Cell Viability - SK-N-SH (AID 435; calls by dose curve; further: potency means the concentration at half of the fitted maximal effect); details: SK-N-SH neuroblastoma cell viability qHTS
How it was run: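 qHTS cytotoxicity: CellTiter-Glo ATP luminescence after 40 h compound exposure of human neuroblastoma SK-N-SH cells at 37 °C. AC50 derived by Hill-equation fitting, with DMSO as basal and 100 uM tamoxifen as full inhibition.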

[3] = Cell Viability - N2a (AID 540); details: N2a mouse neuroblastoma cell viability; activity change, negative = cytotoxicity: at 92.2 µM (top of the series); further: nearly all actives have a fitted effect of over 45% in size
How it was run: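 Mouse neuroblastoma N2a cells, 1500/well, exposed to compounds 40 h at 37 °C in complete medium. Viability measured as cellular ATP by CellTiter-Glo luminescence; AC50 from Hill fits of concentration-response.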

[4] = Cell Viability - SH-SY5Y (AID 544); details: SH-SY5Y neuroblastoma cell viability; viability change, negative = cytotoxic: at 92.2 µM (top of the series); further: nearly all actives have a fitted effect of over 55% in size
How it was run: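 SH-SY5Y human neuroblastoma cells (1500/well) incubated 5 h, then compound-treated 40 h at 37 °C in complete medium. Viability read as intracellular ATP by CellTiter-Glo luminescence after 20 min; AC50 from Hill-equation fits of qHTS concentration-response.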

[5] = Cell Viability - Renal Proximal Tubule (AID 545); details: renal proximal tubule cells viability, primary cells of rat origin; activity change, negative = cytotoxicity: at 91.7 µM (top of the series); further: nearly all actives have a fitted effect of over 40% in size
How it was run: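 Viability taken as intracellular ATP (CellTiter-Glo luminescence) after 40 hr, 37 °C compound treatment of primary proximal tubule cells from rat kidney, 1000 cells/well; Hill-equation fits of qHTS concentration-response data gave AC50.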

[6] = Cell Viability - LYMP2-001 (AID 921); details: LYMP2-001 lymphoblastoid cell viability; series mostly up to 92.2 µM; further: nearly all actives have a fitted effect of over 70% in size
How it was run: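 Cellular ATP loss read by luciferase luminescence after 24 h compound exposure at 37 C in complete medium. LYMP2-001 lymphoblastoid cells, 2500/well; qHTS concentration-response data fitted with Hill equation for AC50.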

[7] = MultiTox-Fluor Cytotoxicity Assay - LYMP1-002 - Dead Cells (AID 960); details: LYMP1-002 lymphoblastoid cells, dead-cell protease fluorescence; series mostly up to 46.1 µM;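 further: cells exposed to compound for 16 h at 37 °C; nearly all actives have a fitted effect of over 60% in size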
How it was run: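 Human lymphoblastoid LYMP1-002 cells, 2500/well, treated 16 h at 37 C; dead-cell protease cleavage of bis-AAF-R110 read by fluorescence (485/520); normalized to DMSO and 15 uM tetraoctylammonium bromide; AC50 from Hill fit.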

[8] = Cell Viability - LYMP2-005 (AID 967); details: LYMP2-005 lymphoblastoid cell viability; series mostly up to 92.2 µM
How it was run: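 LYMP2-005 human lymphoblastoid cells (2500/well) were treated with compounds for 24 h at 37 C. Intracellular ATP was then measured by CellTiter-Glo luminescence after 30 min at room temperature. AC50 values came from Hill-equation fits of qHTS concentration-response data.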

[9] = Cell Viability - LYMP2-009 (AID 968); details: LYMP2-009 lymphoblastoid cell viability; series mostly up to 92.2 µM; further: nearly all actives have a fitted effect of over 55% in size
[10] = Cell Viability - LYMP2-015 (AID 971); details: LYMP2-015 lymphoblastoid cell viability; series mostly up to 92.2 µM; further: nearly all actives have a fitted effect of over 55% in size
How it was run: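 LYMP2-015 human lymphoblastoid cells (2500/well) in complete medium, compound-treated 24 h at 37 C; viability read as cellular ATP by CellTiter-Glo luminescence after 30 min at room temperature. AC50 from Hill-equation fits of qHTS concentration-response data.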

[11] = Cell Viability - LYMP2-017 (AID 972); details: LYMP2-017 lymphoblastoid cell viability; series mostly up to 92.2 µM; further: nearly all actives have a fitted effect of over 55% in size
How it was run: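 LYMP2-017 human lymphoblastoid cells (2500/well) settled 5 hr at 37 C, then exposed to compound 24 hr at 37 C in complete medium. Viability taken as intracellular ATP by CellTiter-Glo luminescence after 30 min at RT; AC50 from Hill fits.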

[12] = Cell Viability - LYMP2-019 (AID 973); details: LYMP2-019 lymphoblastoid cell line viability; series mostly up to 92.2 µM; further: nearly all actives have a fitted effect of over 55% in size
How it was run: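 Human lymphoblastoid LYMP2-019 cells (2500/well) preincubated 5 h at 37 C, then treated 24 h at 37 C in complete medium. Viability by CellTiter-Glo ATP luminescence after 30 min at room temperature; AC50 from Hill fits.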

[13] = Cell Viability - LYMP2-010 (AID 981); details: LYMP2-010 lymphoblastoid cell viability, qHTS; series mostly up to 92.2 µM; further: nearly all actives have a fitted effect of over 55% in size
How it was run: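 Human lymphoblastoid LYMP2-010 cells (2500/well) treated 24 h at 37 C in complete medium; viability read as intracellular ATP by CellTiter-Glo luminescence. AC50 from Hill fits of concentration-response data; tetraoctylammonium bromide positive control.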

[14] = qHTS assay for small molecule agonists of retinoid X receptor alpha signaling (AID 588544; calls by dose curve); details: HEK293T RXRa-UAS-bla, beta-lactamase reporter, 18 h; 530 nm emission
[15] = biological target: Retinoic acid receptor RXR-alpha (Homo sapiens) (UniProt P19793); experiment: as above; details: HEK293T RXRa-UAS-bla, beta-lactamase reporter, 18 h; series mostly up to 76.7 µM
[16] = biological target: Thyroid hormone receptor beta (Homo sapiens) (UniProt P10828); experiment: qHTS assay for small molecule agonists of thyroid hormone receptor beta signaling (AID 588545; calls by dose curve); details: TR-UAS-bla GripTite HEK 293, beta-lactamase ratio, agonist mode, 18 h; series mostly up to 76.7 µM
How it was run: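 Beta-lactamase reporter activity under TR response element control is measured in HEK 293 cells after 18 hrs compound exposure. Signal is ratiometric CCF4 fluorescence, 460/530 nm.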

[17] = qHTS assay for small molecule disruptors of the mitochondrial membrane potential - 1 hr assay (AID 651754; calls by dose curve; further: nearly all actives have a fitted effect of over 35% in size); details: series mostly up to 92.2 µM
How it was run: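 HepG2 cells, attached overnight, were exposed to compound for 1 hr at 37C, then stained 30 min with a potentiometric dye. Ratio of red aggregate (590nm) to green monomer (535nm) fluorescence reports membrane potential; collapse shifts signal toward green.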

[18] = qHTS assay for small molecule disruptors of the mitochondrial membrane potential - 5 hr assay (AID 651755; calls by dose curve; further: nearly all actives have a fitted effect of over 40% in size); details: JC-1-type ratio dye; series mostly up to 92.2 µM
How it was run: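 HepG2, 2,000 cells/well, overnight attach; cpd or DMSO 5 hr, 37C/5% CO2; Mito-MPS 30 min 37C; fluor 490/535 + 540/590 nm.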

[19] = qHTS assay for small molecule agonists of the antioxidant response element (ARE) signaling pathway measured by Nrf2-dependant transcriptional activity (AID 720636; active means well fitted curve in the direction sought with a large enough effect in the repeat runs; an effect the other way counts as inactive or inconclusive;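 further: HepG2 cells with an ARE-driven luciferase reporter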); details: ARE-luc HepG2, Nrf2 luciferase reporter, 16 h; series mostly up to 92.4 µM
How it was run: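 In HepG2 cells engineered with an Nrf2-responsive luciferase gene, ARE induction was quantified as luminescence after 16 hr compound treatment at 37 C.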

[20] = biological target: Nuclear receptor subfamily 1 group I member 2 (Rattus norvegicus) (UniProt Q9R1A7); experiment: qHTS assay for small molecule activators of the rat pregnane X receptor (rPXR) signaling pathway (AID 651751; call rule not given here); details: rPXR reporter cells, luciferase (One-Glo), 24 h
Nuclear receptor subfamily 1 group I member 2 (Rattus norvegicus), sequence (Q9R1A7 whole entry, looked up): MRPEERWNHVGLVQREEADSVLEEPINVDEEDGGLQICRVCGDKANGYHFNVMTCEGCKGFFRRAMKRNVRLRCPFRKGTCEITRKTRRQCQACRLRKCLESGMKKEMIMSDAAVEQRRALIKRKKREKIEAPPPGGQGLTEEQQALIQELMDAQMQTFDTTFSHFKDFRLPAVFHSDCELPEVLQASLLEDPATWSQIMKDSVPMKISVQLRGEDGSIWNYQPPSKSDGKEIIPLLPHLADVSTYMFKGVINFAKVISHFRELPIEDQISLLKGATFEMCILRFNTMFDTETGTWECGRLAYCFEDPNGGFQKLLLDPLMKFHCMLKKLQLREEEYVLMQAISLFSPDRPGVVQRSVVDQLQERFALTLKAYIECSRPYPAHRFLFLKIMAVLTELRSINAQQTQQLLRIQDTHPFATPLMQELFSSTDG

Retinoic acid receptor RXR-alpha (Homo sapiens), sequence (P19793 whole entry, looked up): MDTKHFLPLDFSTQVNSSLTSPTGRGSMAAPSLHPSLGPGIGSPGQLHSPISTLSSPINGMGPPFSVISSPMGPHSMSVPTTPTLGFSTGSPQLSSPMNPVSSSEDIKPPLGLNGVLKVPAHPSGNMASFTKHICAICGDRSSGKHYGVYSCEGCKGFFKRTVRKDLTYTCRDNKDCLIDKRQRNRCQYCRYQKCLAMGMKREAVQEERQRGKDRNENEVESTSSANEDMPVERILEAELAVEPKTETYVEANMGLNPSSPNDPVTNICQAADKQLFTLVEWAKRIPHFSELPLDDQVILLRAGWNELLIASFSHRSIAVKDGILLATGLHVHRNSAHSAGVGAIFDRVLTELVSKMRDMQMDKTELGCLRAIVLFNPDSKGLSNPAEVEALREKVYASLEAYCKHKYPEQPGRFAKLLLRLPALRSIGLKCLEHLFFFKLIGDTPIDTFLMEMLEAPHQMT
Thyroid hormone receptor beta (Homo sapiens), sequence (P10828 whole entry, looked up): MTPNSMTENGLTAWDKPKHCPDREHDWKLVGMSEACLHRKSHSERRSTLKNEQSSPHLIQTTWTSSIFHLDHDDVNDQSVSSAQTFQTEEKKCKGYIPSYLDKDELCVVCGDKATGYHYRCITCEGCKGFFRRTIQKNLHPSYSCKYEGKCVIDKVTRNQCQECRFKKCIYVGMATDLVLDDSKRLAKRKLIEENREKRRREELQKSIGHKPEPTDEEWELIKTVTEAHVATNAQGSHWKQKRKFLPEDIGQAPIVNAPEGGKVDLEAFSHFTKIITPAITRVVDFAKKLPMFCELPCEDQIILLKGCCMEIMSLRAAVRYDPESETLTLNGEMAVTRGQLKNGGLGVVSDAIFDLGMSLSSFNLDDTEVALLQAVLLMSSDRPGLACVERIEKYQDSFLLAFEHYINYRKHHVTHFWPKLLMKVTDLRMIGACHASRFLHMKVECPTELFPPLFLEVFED

SMILES	Potency [1]	Potency [2]	activity change, negative = cytotoxicity [3]	Potency [4]	Potency [5]	Potency [6]	Potency [7]	Potency [8]	Potency [9]	Potency [10]	Potency [11]	Potency [12]	Potency [13]	max response [14] [%]	Potency [15]	Potency [16]	Potency [17]	Potency [18]	Potency [19]	max response [20]
c1ccncc1	> 92 µM (inactive)	> 92 µM (inactive)	-3.08% (inactive)	inactive	inactive	inactive	inactive	inactive	inactive	inactive	inactive	inactive	inactive	1.38	inactive	inactive	inactive	inactive	inactive	3.74% (inactive)
C1CCCNCC1	> 92 µM (inactive)	> 92 µM (inactive)	-7.29% (inactive)	inactive	inactive	inactive	–	inactive	inactive	inactive	inactive	inactive	inactive	-9.69	inactive	inactive	–	inactive	inactive	1.16% (inactive)
c1ccc(COCc2ccccc2)cc1	> 92 µM (inactive)	> 92 µM (inactive)	-4.56% (inactive)	inactive	inactive	inactive	inactive	inactive	inactive	inactive	inactive	inactive	inactive	-5.39	inactive	inactive	inactive	inactive	inactive	4.39% (inactive)
